According to paper PMC7862700, “An all-to-all approach to the identification of sequence-specific readers for epigenetic DNA modifications on cytosine”:

Key:
Assay in all cases: DAPPL (digital affinity profiling via proximity ligation, sequencing); 10 mM Tris-HCl pH 7.5, 50 mM NaCl, 1 mM DTT, 4% glycerol, room temperature, 30 min; GST-TFs on glutathione beads, 16-mer random dsDNA library, 0.1% formaldehyde crosslink after washing; high values mean tight binding
Conditions in all cases: protein: recombinant; tags: N-terminal GST; dsDNA, one strand shown
ELK1 = biological target: T1, ELK1 (Homo sapiens, UniProt P19419 1-428)
T1 sequence: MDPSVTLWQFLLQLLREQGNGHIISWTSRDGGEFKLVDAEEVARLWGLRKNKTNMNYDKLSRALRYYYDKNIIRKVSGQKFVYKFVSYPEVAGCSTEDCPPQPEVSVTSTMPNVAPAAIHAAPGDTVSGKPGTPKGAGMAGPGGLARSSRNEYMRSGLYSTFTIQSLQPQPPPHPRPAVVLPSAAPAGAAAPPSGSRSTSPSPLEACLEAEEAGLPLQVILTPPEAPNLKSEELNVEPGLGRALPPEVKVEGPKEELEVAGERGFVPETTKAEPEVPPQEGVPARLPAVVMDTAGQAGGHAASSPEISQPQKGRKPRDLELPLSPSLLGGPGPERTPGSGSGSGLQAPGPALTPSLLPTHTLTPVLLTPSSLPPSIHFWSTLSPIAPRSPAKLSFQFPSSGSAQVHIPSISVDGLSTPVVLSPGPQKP
Summary of the method: (§1)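 Pools were built from human transcription factors expressed in yeast as GST fusions, captured on glutathione beads and DNA-barcoded, along with a tag-only sample. Incubation with 200 nmole of a 16-mer random double-stranded DNA library lasted 30 min at room temperature in Tris/NaCl/DTT/glycerol buffer, and was followed by washing, 0.1% formaldehyde crosslinking, proximity ligation, PCR amplification and Illumina NextSeq500 sequencing. Binding signal is the quotient of each hexamer's read frequency for a factor and its frequency for the tag-only sample.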

GABPA = biological target: T2, GABPA (Homo sapiens, UniProt Q06546 1-454)
T2 sequence: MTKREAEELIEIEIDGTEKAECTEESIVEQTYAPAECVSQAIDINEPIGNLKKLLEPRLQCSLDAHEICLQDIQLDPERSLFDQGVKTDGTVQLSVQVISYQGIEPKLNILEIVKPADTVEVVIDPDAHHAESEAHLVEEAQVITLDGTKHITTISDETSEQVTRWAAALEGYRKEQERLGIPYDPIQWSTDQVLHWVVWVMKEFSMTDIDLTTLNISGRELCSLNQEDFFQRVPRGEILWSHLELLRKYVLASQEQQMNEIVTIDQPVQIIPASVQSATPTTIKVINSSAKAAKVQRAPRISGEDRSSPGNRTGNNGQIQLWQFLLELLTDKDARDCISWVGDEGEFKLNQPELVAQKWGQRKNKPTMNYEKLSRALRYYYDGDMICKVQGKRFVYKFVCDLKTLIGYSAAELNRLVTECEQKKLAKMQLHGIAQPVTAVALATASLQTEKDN
Summary of the method: as §1

ERG = biological target: T3, ERG (Homo sapiens, UniProt P11308 1-479)
T3 sequence: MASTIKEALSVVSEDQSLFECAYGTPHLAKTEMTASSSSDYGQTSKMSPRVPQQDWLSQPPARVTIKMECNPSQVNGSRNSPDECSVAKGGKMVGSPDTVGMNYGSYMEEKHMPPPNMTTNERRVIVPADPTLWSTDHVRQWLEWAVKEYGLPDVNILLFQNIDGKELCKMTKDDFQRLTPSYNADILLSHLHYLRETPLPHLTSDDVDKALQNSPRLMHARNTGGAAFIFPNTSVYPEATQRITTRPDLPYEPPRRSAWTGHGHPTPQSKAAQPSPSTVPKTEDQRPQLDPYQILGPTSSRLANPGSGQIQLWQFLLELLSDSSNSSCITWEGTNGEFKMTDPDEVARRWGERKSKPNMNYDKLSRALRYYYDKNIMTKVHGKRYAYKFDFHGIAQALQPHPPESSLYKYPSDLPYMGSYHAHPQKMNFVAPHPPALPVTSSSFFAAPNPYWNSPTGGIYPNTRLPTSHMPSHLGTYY
Summary of the method: as §1

ELF1 = ELF1 (Homo sapiens, UniProt P32519 1-619)
Chain of ELF1 (P32519 whole entry): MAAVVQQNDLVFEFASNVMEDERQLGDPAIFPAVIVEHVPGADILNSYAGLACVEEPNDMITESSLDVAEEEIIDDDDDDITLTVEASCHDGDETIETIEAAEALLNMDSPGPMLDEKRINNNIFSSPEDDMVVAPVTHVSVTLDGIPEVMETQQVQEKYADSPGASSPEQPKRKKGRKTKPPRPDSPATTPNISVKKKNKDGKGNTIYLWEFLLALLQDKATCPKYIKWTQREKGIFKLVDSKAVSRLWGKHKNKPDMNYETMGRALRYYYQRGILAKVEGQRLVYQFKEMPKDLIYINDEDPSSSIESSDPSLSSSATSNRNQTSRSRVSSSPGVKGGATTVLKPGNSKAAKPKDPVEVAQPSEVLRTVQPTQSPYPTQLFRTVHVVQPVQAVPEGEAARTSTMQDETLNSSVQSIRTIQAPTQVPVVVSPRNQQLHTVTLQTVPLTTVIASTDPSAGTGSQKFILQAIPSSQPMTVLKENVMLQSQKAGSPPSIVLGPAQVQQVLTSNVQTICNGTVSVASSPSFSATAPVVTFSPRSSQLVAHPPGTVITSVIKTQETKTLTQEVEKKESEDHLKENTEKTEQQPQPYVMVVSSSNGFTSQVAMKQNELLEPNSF
Summary of the method: as §1

EHF = biological target: T4, EHF (Homo sapiens, UniProt Q9NZC4 1-300)
T4 sequence: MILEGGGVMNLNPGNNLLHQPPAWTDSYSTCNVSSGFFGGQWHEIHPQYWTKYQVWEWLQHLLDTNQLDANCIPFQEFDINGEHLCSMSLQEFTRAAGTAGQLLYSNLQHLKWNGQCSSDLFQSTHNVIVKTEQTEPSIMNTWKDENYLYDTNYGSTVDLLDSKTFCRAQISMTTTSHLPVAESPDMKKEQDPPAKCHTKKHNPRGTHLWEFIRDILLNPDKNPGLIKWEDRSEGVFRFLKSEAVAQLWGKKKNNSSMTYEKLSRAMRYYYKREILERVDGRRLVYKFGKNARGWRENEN
Summary of the method: as §1

SPIB = SPIB (Homo sapiens, UniProt Q01892 1-262)
Chain of SPIB (Q01892 whole entry): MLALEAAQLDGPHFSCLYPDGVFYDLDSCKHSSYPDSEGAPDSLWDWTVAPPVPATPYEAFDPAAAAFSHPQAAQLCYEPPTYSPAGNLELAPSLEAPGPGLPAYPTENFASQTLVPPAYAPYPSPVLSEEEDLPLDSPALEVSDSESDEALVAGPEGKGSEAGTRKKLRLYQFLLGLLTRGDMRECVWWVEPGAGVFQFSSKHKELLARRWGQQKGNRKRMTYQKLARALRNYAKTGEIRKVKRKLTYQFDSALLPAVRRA
Summary of the method: as §1

ETV5 = ETV5 (Homo sapiens, UniProt P41161 1-510)
Chain of ETV5 (P41161 whole entry): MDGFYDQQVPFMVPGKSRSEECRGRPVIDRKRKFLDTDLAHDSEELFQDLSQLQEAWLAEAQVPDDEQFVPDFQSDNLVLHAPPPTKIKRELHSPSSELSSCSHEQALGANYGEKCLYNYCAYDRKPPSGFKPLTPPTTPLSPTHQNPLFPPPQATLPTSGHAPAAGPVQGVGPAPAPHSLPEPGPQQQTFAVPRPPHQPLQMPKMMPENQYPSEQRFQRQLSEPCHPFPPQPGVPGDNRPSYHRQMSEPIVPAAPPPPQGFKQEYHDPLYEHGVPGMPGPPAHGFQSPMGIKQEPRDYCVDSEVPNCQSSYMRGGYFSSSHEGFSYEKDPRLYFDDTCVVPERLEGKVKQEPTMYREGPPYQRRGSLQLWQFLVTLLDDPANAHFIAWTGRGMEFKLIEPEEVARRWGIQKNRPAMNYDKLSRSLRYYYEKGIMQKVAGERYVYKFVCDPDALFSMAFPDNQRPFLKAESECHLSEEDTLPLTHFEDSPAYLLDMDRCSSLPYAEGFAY
Summary of the method: as §1

ELF4 = ELF4 (Homo sapiens, UniProt Q99607 1-663)
Chain of ELF4 (Q99607 whole entry): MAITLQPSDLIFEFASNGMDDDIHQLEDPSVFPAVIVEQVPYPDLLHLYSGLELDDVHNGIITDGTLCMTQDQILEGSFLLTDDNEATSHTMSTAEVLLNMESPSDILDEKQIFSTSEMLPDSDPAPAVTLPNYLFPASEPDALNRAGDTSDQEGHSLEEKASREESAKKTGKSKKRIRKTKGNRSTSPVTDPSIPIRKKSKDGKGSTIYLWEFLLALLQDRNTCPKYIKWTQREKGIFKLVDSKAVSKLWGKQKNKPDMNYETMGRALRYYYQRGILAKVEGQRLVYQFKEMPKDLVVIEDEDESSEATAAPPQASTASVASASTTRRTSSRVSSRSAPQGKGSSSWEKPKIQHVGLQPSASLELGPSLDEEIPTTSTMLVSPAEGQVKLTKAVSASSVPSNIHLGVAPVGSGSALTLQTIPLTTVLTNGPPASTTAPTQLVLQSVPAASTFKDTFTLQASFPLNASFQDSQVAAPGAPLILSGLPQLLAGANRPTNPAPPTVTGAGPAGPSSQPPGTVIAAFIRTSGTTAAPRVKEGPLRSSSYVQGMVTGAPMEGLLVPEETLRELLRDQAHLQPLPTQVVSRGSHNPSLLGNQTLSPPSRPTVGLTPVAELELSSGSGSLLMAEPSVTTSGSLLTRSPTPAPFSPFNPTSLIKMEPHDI
Summary of the method: as §1

ELK4 = biological target: T5, ELK4 (Homo sapiens, UniProt P28324-2 1-405)
T5 sequence: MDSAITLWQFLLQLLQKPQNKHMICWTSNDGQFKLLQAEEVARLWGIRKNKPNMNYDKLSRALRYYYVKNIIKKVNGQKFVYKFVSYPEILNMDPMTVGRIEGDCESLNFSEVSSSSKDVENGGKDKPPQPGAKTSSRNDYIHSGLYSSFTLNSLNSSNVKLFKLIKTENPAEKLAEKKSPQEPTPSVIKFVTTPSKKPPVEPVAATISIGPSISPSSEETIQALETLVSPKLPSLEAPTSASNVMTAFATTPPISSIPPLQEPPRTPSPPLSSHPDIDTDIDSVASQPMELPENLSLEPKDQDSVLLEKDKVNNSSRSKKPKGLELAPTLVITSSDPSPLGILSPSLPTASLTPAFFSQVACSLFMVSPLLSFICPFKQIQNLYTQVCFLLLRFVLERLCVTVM
Summary of the method: as §1

ELF3 = biological target: T6, ELF3 (Homo sapiens, UniProt P78545 1-371)
T6 sequence: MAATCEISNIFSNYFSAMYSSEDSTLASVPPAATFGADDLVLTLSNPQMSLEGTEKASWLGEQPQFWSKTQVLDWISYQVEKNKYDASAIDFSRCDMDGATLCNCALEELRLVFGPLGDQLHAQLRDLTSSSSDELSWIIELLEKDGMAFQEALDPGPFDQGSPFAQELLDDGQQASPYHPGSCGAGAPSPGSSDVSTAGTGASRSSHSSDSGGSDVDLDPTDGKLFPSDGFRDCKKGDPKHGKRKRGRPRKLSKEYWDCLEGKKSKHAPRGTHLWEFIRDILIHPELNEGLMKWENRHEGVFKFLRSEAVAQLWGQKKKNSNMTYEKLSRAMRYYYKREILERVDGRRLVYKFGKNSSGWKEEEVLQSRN
Summary of the method: as §1

ETV1 = ETV1 (Homo sapiens, UniProt P50549 1-477)
Chain of ETV1 (P50549 whole entry): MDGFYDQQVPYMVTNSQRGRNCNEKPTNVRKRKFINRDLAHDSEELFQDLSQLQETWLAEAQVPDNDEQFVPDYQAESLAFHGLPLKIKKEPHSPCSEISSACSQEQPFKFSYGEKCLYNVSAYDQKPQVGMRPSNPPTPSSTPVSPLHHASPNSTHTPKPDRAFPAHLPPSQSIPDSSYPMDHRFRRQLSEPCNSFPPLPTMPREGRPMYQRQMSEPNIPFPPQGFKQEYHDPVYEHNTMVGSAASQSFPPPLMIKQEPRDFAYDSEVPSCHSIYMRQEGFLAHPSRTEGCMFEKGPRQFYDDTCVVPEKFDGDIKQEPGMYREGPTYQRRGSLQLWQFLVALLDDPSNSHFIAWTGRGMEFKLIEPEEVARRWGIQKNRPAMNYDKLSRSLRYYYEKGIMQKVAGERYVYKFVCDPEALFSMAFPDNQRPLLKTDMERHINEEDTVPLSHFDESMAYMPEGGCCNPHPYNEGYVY
Summary of the method: as §1

ERF = biological target: T7, ERF (Homo sapiens, UniProt P50548 1-548)
T7 sequence: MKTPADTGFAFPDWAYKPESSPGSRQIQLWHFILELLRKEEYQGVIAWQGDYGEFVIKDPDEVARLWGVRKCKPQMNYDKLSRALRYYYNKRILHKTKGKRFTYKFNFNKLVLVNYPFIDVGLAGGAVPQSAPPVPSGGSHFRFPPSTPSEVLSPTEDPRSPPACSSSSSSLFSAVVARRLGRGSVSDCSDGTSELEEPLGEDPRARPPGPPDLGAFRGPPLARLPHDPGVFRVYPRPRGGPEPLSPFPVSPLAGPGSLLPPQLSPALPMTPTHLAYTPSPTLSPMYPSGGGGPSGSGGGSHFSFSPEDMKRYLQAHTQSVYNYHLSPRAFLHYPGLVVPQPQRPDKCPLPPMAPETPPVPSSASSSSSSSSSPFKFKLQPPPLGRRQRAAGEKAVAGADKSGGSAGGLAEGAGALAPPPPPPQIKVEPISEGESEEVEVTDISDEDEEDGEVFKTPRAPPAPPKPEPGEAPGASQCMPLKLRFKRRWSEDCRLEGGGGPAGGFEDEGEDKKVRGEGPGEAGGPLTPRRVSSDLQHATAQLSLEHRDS
Summary of the method: as §1

ETV3L = biological target: T8, ETV3L (Homo sapiens, UniProt Q6ZN32 1-361)
T8 sequence: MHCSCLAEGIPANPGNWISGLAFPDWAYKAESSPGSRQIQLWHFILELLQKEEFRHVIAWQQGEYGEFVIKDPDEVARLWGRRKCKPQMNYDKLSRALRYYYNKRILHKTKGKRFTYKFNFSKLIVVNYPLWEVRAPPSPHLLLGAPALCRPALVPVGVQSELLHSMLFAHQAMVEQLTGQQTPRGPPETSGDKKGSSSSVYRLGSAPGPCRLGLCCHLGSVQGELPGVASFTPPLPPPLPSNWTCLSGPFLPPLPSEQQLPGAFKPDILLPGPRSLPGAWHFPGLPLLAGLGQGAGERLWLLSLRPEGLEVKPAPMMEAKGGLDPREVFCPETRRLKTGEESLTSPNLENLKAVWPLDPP
Summary of the method: as §1

ETS2 = biological target: T9, ETS2 (Homo sapiens, UniProt P15036 1-469)
T9 sequence: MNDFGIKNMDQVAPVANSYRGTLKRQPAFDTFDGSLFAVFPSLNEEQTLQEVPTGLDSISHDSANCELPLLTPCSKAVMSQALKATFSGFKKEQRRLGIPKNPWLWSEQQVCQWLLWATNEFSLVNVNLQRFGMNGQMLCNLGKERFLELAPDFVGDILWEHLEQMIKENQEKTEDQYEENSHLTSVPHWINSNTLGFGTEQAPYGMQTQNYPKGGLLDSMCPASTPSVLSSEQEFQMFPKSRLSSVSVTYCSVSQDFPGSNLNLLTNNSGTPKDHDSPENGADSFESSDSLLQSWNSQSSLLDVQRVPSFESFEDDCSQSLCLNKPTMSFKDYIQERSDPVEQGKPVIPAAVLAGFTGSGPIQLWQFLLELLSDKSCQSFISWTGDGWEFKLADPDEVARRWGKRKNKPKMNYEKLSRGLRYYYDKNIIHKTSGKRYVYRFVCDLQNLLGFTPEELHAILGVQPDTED
Summary of the method: as §1

ETV7 = biological target: T10, ETV7 (Homo sapiens, UniProt Q9Y603 1-341)
T10 sequence: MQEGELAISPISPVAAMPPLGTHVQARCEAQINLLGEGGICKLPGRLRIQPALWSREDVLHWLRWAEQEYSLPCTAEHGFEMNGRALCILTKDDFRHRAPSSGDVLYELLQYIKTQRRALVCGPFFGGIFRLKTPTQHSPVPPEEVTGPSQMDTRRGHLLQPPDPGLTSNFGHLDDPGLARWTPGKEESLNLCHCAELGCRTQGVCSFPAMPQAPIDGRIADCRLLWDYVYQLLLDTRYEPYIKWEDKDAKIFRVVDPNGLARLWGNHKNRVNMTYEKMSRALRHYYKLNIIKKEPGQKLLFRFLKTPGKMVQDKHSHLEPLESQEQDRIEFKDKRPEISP
Summary of the method: as §1

ETV3 = biological target: T11, ETV3 (Homo sapiens, UniProt P41162-2 1-143)
T11 sequence: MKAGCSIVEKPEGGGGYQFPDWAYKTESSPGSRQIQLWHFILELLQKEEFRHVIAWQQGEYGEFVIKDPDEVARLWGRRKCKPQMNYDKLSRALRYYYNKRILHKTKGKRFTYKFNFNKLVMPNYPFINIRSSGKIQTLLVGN
Summary of the method: as §1

ETV6 = ETV6 (Homo sapiens, UniProt P41212 1-452)
Chain of ETV6 (P41212 whole entry): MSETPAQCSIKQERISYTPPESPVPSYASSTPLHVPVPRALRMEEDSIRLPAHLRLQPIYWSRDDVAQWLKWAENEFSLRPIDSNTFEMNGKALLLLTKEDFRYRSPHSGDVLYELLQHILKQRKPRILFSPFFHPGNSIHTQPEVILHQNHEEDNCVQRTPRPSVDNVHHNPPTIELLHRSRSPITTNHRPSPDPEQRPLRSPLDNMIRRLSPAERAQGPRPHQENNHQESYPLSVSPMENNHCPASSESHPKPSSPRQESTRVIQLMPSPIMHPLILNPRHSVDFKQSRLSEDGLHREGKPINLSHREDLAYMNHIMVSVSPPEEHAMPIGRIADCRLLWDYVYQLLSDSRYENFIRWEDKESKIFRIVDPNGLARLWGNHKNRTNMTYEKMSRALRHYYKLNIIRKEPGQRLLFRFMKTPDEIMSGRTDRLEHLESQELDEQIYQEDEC
Summary of the method: as §1

GTAGCT
binding signal (ELK1): 1.08 fold enrichment (6-mer frequency, TF over GST control) | binding signal (GABPA): 1.12 fold enrichment (6-mer frequency, TF over GST control) | binding signal (ERG): 1.05 fold enrichment (6-mer frequency, TF over GST control) | binding signal (ELF1): 1.06 fold enrichment (6-mer frequency, TF over GST control) | binding signal (EHF): 1.12 fold enrichment (6-mer frequency, TF over GST control) | binding signal (SPIB): 1.18 fold enrichment (6-mer frequency, TF over GST control) | binding signal (ETV5): 1.14 fold enrichment (6-mer frequency, TF over GST control) | binding signal (ELF4): 1.1 fold enrichment (6-mer frequency, TF over GST control) | binding signal (ELK4): 1.17 fold enrichment (6-mer frequency, TF over GST control) | binding signal (ELF3): 1.18 fold enrichment (6-mer frequency, TF over GST control) | binding signal (ETV1): 1.13 fold enrichment (6-mer frequency, TF over GST control) | binding signal (ERF): 1.1 fold enrichment (6-mer frequency, TF over GST control) | binding signal (ETV3L): 1.08 fold enrichment (6-mer frequency, TF over GST control) | binding signal (ETS2): 1.13 fold enrichment (6-mer frequency, TF over GST control) | binding signal (ETV7): 1.12 fold enrichment (6-mer frequency, TF over GST control) | binding signal (ETV3): 1.09 fold enrichment (6-mer frequency, TF over GST control) | binding signal (ETV6): 1.06 fold enrichment (6-mer frequency, TF over GST control)
